# Assay outcomes from PubChem BioAssay.
# Sampled rows, rich in hits. Any-hit rate of the full collection: about 3.4%.
# MEKK3 PB1 HTS = MEKK3-MEK5 PB1 interaction, increase or decrease | Q99759 | bead-based flow cytometry, Alexa488-MEK5 binding to MEKK3; actives lie on both sides; 0 = blocked by unlabeled MEK5, 100 = vehicle | binding response (% of control), % at 10 µM | actives 1.4% (n = 290,000) | AID 1529;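 active means binding response more than 3 SD above or below the average of its plate-row segment, actives on both sides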;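 further: Alexa488 bead fluorescence after subtracting the streptavidin-only scavenger bead signal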
# Target sequence (Q99759 whole entry, looked up): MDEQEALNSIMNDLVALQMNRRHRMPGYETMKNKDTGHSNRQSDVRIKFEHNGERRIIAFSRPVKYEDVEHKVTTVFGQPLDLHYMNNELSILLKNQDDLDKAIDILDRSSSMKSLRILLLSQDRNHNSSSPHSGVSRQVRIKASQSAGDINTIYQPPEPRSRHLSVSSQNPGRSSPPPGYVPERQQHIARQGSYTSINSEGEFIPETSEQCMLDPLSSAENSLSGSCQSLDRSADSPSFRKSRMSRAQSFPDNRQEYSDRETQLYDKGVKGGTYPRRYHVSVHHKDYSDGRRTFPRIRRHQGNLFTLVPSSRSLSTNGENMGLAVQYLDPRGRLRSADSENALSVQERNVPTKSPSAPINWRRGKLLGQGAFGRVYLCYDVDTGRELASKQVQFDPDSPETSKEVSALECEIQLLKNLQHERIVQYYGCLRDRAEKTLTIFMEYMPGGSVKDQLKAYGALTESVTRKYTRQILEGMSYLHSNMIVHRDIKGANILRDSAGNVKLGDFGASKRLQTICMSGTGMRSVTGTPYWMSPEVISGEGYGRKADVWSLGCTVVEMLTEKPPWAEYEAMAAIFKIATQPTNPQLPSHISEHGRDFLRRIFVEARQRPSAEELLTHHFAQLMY
# MEKK2mut PB1 HTS = signal of MEK5 binding to mutant human MEKK2 PB1 domain. percent response, % at 10 µM. bead flow cytometry, Alexa488-MEK5 binding to MEKK2 mutant. AID 1530. actives 0.35% (n = 290,000); in the data active means percent response above about 24%, passing the limit was not always enough
# ANO1 block = blocks the mouse calcium-activated chloride channel TMEM16A; Q8BHY3; AID 588511; HEK293 TMEM16A/YFP iodide influx fluorescence, ionomycin; normalized B-score (activity score, 25-100; higher = stronger inhibition) at 10 µM; actives 1.2% (n = 310,000);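 active means ratio plate-corrected score three or more library SD toward inhibition, starting fluorescence score within five deviations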;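 further: score derived from kinetic fluorescence span divided by baseline fluorescence per well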
# MEKK2wt PB1 HTS = raises or lowers MEK5 binding to wildtype human MEKK2 PB1 domain; bead flow cytometry, Alexa488-MEK5 binding to MEKK2 WT; actives lie on both sides; binding response (% of control), % at 10 µM; actives 1.1% (n = 290,000); AID 1531; in the data active means binding response below about 67% or above about 130%
# NTR1 ag = NTR1 (human) agonism; P30989; actives 0.17% (n = 330,000); activation, % at 20 µM; AID 493036; NTR1-U2OS beta-arrestin-GFP spot imaging, agonist mode;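 active means activation at or above 40% of the spot to cytoplasm intensity ratio, with at least 20 cells analyzed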;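 further: 0% = DMSO without peptide and 100% = 100 nM NTR1 peptide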
# ANO1 activ = activates or potentiates the mouse TMEM16A chloride channel. HEK293 TMEM16A/YFP-H148Q/I152L, iodide quench fluorescence; stronger effect = lower value. B-score at 10 µM. Q8BHY3. actives 0.3% (n = 340,000);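 active means fluorescence-ratio B-score plate-corrected deviation score at least 3 library SD below zero, with starting fluorescence score within 5 deviations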;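 further: channel opened by trigger with iodide after compound preincubation; score built on the fluorescence ratio of max minus min over baseline; more negative score means more quench and so TMEM16A activation or potentiation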
# MEKK2wt confirm = raises or lowers MEK5 binding to wildtype human MEKK2, retest | shares compounds with MEKK3 PB1 HTS | binding response (% of control), % at 10 µM | AID 1892 | bead flow cytometry, Alexa488-MEK5 binding to MEKK2 WT; actives lie on both sides | actives 2.4% (n = 5,900); in the data active means binding response below about 16% or above about 210%; inactive means in between
# MEKK2mut confirm = signal of MEK5 binding to mutant human MEKK2, retest | shares compounds with MEKK3 PB1 HTS | bead flow cytometry, Alexa488-MEK5 binding to MEKK2 mutant | percent response, % at 10 µM | actives 2% (n = 5,900) | AID 1893; in the data active means percent response mostly above about 71%, no sharp cut-off; inactive means mostly below about 38%;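 further: higher means compound restores mutant binding toward wildtype level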
# MEKK3 confirm = confirmation of inhibitors of MEK5 binding to human MEKK3 | shares compounds with MEKK3 PB1 HTS | bead flow cytometry, Alexa488-MEK5 binding to MEKK3; stronger effect = lower value | binding response (% of control), % at 10 µM | actives 1.8% (n = 5,900);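 active means binding response below 72% of control, or above a set upper limit, though filed actives all read lower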;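 further: 100% = DMSO only wells and 0% = binding blocked by excess unlabeled MEK5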
# Active calls of the source: *; i = inactive; . = not tested or not shown; [ ] = another dose, or the depositor's remark.
SMILES,MEKK3 PB1 HTS,MEKK2mut PB1 HTS,ANO1 block,MEKK2wt PB1 HTS,NTR1 ag,ANO1 activ,MEKK2wt confirm,MEKK2mut confirm,MEKK3 confirm
CCOc1ccc(CN2C(=O)CC(=O)N(S(=O)(=O)c3ccc(OCC)cc3)C2=O)cc1,93.0,-4.0,i,93.0,-0.7,i,.,.,.
CCc1ccc2nc(N(CCCN(C)C)C(=O)c3ccc(S(=O)(=O)N4CCc5ccccc5C4)cc3)sc2c1,106.0,28.0*,i,176.0*,30.1,i,197.0,60.0,96.0
Cc1ccc(C)c(C(=O)CCC(=O)O)c1,74.0,3.0,i,76.0,0.8,i,.,.,.
CC(=NNC(=O)c1ccncc1)c1ccc(Cl)cc1Cl,.,.,.,.,.,i,.,.,.
CC1Cc2ccccc2N1S(=O)(=O)c1cccs1 (stereo unspecified),104.0,18.0,i,8.0*[inhibitor],0.1,i,87.0,-12.0,91.0
COc1cccc(O)c1CN1CCC(C(=O)Nc2ccc(-c3cccc(C)c3)cc2)CC1,119.0,61.0*,i,227.0*,23.0,i,134.0,16.0,101.0
Cc1ccc(N=C(N(C)C)P(=O)(N(C)C)N(C)C)c(C)c1,72.0*[inhibitor],-3.0,i,77.0,0.5,i,102.0,11.0,103.0
COC/C=C/C1=CC2=CC(=O)C(C)(OC(=O)c3ccco3)C(=O)C2=CO1 (stereo unspecified),83.0,-9.0,i,72.0*[inhibitor],0.2,.,93.0,-4.0,99.0
CC(C)CN(C(=O)COC(=O)CSc1ccc([N+](=O)[O-])cc1)C1CCS(=O)(=O)C1 (stereo unspecified),.,.,i,.,-0.9,i,.,.,.
CCN(CC)CCNC(=O)C(=O)NCC1OCCN1S(=O)(=O)c1cccs1 (stereo unspecified),103.0,20.0,i,137.0*,0.8,i,109.0,5.0,101.0
Cn1c(=O)c2c(ncn2CC(=O)OCC(=O)Nc2cc(Cl)ccc2Cl)n(C)c1=O,139.0*,-1.0,i,100.0,-0.5,i,107.0,5.0,101.0
C[C@@H](NC(=O)[C@@H]1Cc2ccccc2CN1C(=O)OC(C)(C)C)C(=O)NC1CCCC1,91.0,-9.0,i,87.0,-0.6,i,.,.,.
Cc1ccc(-c2nnc(NC3CCCC3)s2)cc1,99.0,4.0,i,96.0,3.3,i,.,.,.
COc1ccc(C2CN=NC23CCc2ccccc2C3=O)cc1 (stereo unspecified),102.0,3.0,i,100.0,0.9,i,.,.,.
O=C(c1ccc([N+](=O)[O-])cc1)N(c1ccccn1)c1ccccn1,94.0,-4.0,i,93.0,-1.4,i,.,.,.
NCC(c1ccc(Cl)cc1Cl)c1c[nH]c2ccccc12 (stereo unspecified),109.0,19.0,i,141.0*,3.6,i,137.0,23.0,105.0
Cc1ccc(NC(=S)N/N=C/c2ccc([N+](=O)[O-])s2)cc1,85.0,-7.0,i,62.0*[inhibitor],2.1,i,73.0,-14.0,94.0
O=C(Nc1ccccc1-c1ccccc1)NC1CCN(C(=O)N2CCOCC2)CC1,122.0*,4.0,i,120.0,0.0,i,107.0,10.0,102.0
Cc1ccccc1N(CC(=O)NC1CCCC1)C(=O)C1(C)CC(=O)N=C2C=CC=CN21 (stereo unspecified),46.0*[inhibitor],-4.0,i,68.0,-1.0,i,100.0,-4.0,100.0
CCN(Cc1ccccc1)S(=O)(=O)c1ccc(C(=O)N(CCCN(C)C)c2nc3cc4c(cc3s2)OCCO4)cc1,.,.,i,.,31.4,i,.,.,.
N#Cc1nc(COc2ccccc2)oc1NCCN1CCOCC1,104.0,11.0,i,106.0,7.8,i,.,.,.
CC(Nc1nc(N2CCCCC2)nc2ccccc12)c1ccccc1 (stereo unspecified),108.0,34.0,i,210.0*,26.0,i,140.0,18.0,109.0
OCC1(Cc2ccccc2)CCN(Cc2cnn(-c3ccccc3F)c2)CC1,107.0,362.0*,i,520.0*,-1.4,i,110.0,0.0,102.0
Cc1nn(CC2CC2)c(=O)n1-c1ccc(F)cc1,129.0*,3.0,i,115.0,0.5,i,100.0,0.0,100.0
CC(=O)c1ccc(NS(=O)(=O)c2ccc3ccccc3c2)cc1,73.0*[inhibitor],-1.0,i,95.0,-0.7,i,106.0,2.0,99.0
SMILES,MEKK3 PB1 HTS,MEKK2mut PB1 HTS,ANO1 block,MEKK2wt PB1 HTS,NTR1 ag,ANO1 activ,MEKK2wt confirm,MEKK2mut confirm,MEKK3 confirm
CCNC(=S)NNC(=O)c1cc(-c2ccc(OC)cc2)nc2ccccc12,106.0,2.0,i,106.0,0.1,i,.,.,.
COC(=O)CN(c1cccc(F)c1)S(C)(=O)=O,105.0,15.0,i,109.0,-0.8,i,.,.,.
COCCN1CCN(C(=O)c2cc(COc3cc(C)ccc3C)on2)CC1,97.0,-4.0,i,101.0,0.7,i,.,.,.
CCOC(=O)c1c(C)n(C)c2cc(-c3ccc(C)cc3)c(O)cc12,131.0*,0.0,i,105.0,0.3,i,103.0,1.0,103.0
CC1CCCC(NC(=O)CNC(=S)N(Cc2ccccc2)Cc2cccs2)C1C (stereo unspecified),98.0,-9.0,i,95.0,11.3,i,.,.,.
CCOC(=O)c1c(-c2ccc(OC)cc2)csc1/N=C/N(C)C,136.0*,0.0,i,105.0,2.5,i,99.0,-5.0,97.0
Nc1ccccc1C(=O)NNC1=C(C(=O)C(F)(F)F)CCC1,103.0,4.0,i,106.0,-0.3,i,.,.,.
Cc1ccc(C2Nc3ccccc3NC3=C2C(=O)OC(C)C3)cc1 (stereo unspecified),108.0,-1.0,i,100.0,-2.2,i,.,.,.
Nc1nc(Cl)cc(Sc2ccc3ccccc3c2)n1,115.0,26.0*,i,119.0,1.3,i,111.0,4.0,106.0
O=C(O)CCC(=O)Nc1nnc(C(F)(F)F)s1,101.0,2.0,i,99.0,-1.9,i,.,.,.
O=C(NCCCN1CCN(c2cccc(Cl)c2)CC1)c1ccc(N2CCCC2=O)cc1,98.0,7.0,i,111.0,-0.1,i,.,.,.
Cc1ccnc2nc(C(=O)OCC(=O)NCc3cccc(Cl)c3)nn12,.,.,.,.,3.8,i,.,.,.
CC(C)CNC(=O)NC(=O)COC(=O)c1cccc(NS(=O)(=O)c2ccc(F)c(F)c2)c1,134.0*,1.0,i,109.0,2.7,i,104.0,7.0,101.0
